{"source": "PubChem BioAssay (EPA / NIEHS)", "note": "The source made the active and inactive calls. How the source made its calls: active means hit-call score of the fitted dose curve at least 0.9, where 1 is the maximum; inactive means score below 0.9.", "data": [{"target": "Transcription factor E2F1 (Homo sapiens) (UniProt Q01094)", "sequence (Q01094 whole entry, looked up)": "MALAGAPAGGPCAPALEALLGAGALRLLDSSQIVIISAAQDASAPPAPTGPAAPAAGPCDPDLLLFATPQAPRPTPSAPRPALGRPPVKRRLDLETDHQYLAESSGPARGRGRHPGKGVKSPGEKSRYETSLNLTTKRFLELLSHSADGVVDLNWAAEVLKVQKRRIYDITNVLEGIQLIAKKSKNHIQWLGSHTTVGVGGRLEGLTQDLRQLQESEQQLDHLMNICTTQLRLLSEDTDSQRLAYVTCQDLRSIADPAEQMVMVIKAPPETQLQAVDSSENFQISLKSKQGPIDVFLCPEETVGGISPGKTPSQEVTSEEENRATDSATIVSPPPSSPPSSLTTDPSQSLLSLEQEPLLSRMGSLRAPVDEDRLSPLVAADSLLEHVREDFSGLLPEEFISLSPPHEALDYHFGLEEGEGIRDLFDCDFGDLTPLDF", "experiment": "ATG_E2F_CIS: Attagene CIS-FACTORIAL HepG2 Assay for human E2F Transcription Factor 1 (AID 2282935)", "details": "HepG2 Attagene cis-reporter, E2F reporter RNA transcripts; actives raise or lower the signal", "description": "ATG_CIS is a cell-based, multiplexed-readout assay that uses HepG2, a human liver cell line, with measurements taken at 24 hours after chemical dosing in a 24-well plate.ATG_E2F_CIS is one of 52 assay component(s) measured or calculated from the ATG_CIS assay. It is designed to make measurements of mRNA induction, a form of inducible reporter, as detected with fluorescence intensity signals by Reverse transcription polymerase chain reaction (RT-PCR) and Capillary electrophoresis technology.Data from the assay component ATG_E2F_CIS was analyzed into 1 assay endpoint. This assay endpoint, ATG_E2F_CIS, was analyzed with bidirectional fitting relative to DMSO as the negative control and baseline of activity. Using a type of inducible reporter, measures of mRNA for gain or loss-of-signal activity can be used to understand the reporter gene at the transcription factor-level as they relate to the gene E2F1. Furthermore, this assay endpoint can be referred to as a primary readout, because this assay has produced multiple assay endpoints where this one serves a reporter gene function. To generalize the intended target to other relatable targets, this assay endpoint is annotated to the dna binding intended target family, where the subfamily is E2F transcription factor.\nHuman liver HepG2 cells are transiently transfected with multiple reporter transcription units (MRTUs) in 6-well plates using FuGene 6 reagent (Roche; 3 ml FuGene/1 mg DNA). The MRTU constructs are regulated by a cis-regulating element (promoter). […] A major difference between the CIS and TRANS system is that in CIS activities of endogenous TFs are measured, whereas the TRANS assay evaluates changes in activities of exogenous, chimeric NR-Gal4 proteins. […] At the end of 24 hour incubation, total RNA was isolated using TriZol reagent (Invitrogen). The isolated RNA is then reverse-transcribed using oligo(dT) primer and Mo-MLV reverse transcriptase (Invitrogen) with DNAse I (Ambion) treatment for 30 min. The one-tenth of the produced cDNA was amplified by PCR using Taq DNA polymerase (Invitrogen) and two reporter sequence-specific primers. The PCR products were fluorescently labeled by primer extension with 6-arboxyfluorescein (6-FAM) 5'-labeled reporter sequence-specific primer (2 min at 95 C, 20 s at 68 C and 10 min at 72 C) and these products were digested with 5U of HpaI (New England Biolabs) for 2h at 37 C. The fragments were purified using Qiaquick PCR columns (Qiagen), analyzed on an ABI 3130xL genetic analyzer (Applied Biosystems) with peak positions identified by using a set of X-rhodamine (ROX)-labeled MapMarker1000 molecular weight standards (BioVentures). The raw capillary electrophoresis data was processed using Attagraph software (Attagene).", "values": [{"smiles": "COc1cc(C)ccc1C(C)C", "outcome": "inactive"}, {"smiles": "Cc1cc(=O)n(-c2ccccc2)n1C", "outcome": "inactive"}, {"smiles": "COC(=O)/C=C/C(C)=C\\C=C\\C(C)=C\\C=C\\C=C(C)\\C=C\\C=C(C)\\C=C\\C(=O)O", "outcome": "inactive"}, {"smiles": "C[Si](C)(CCCN)O[Si](C)(C)CCCN", "outcome": "inactive"}, {"smiles": "Cc1cnc(NC(=O)C2=C(O)c3ccccc3S(=O)(=O)N2C)s1", "outcome": "inactive"}, {"smiles": "Cc1cc(C)c(C)c(C)c1", "outcome": "inactive"}, {"smiles": "CCCCCCCC/C=C\\CCCCCCCC(=O)O", "outcome": "inactive"}, {"smiles": "Cc1oncc1C(=O)Nc1ccc(C(F)(F)F)cc1", "outcome": "inactive"}, {"smiles": "CC=CC(=O)N(CC)c1ccccc1C", "outcome": "inactive"}, {"smiles": "O=C(/C=C/C=C/c1ccc2c(c1)OCO2)N1CCCCC1", "outcome": "inactive"}, {"smiles": "CC1=NN(c2cc(S(=O)(=O)O)ccc2Cl)C(=O)C1N=Nc1ccccc1", "note": "(stereo not given)", "outcome": "inactive"}, {"smiles": "C(=CC=Nc1ccccc1)C=CNc1ccccc1", "outcome": "inactive"}, {"smiles": "CC/C=C\\C/C=C\\C/C=C\\CCCCCCCC(=O)O", "outcome": "inactive"}, {"smiles": "O=c1c2ccccc2oc2ccccc12", "outcome": "inactive"}, {"smiles": "CC(C)c1ccc2cc(C(C)C)ccc2c1", "outcome": "inactive"}, {"smiles": "CCOC(=O)N1CCC(=C2c3ccc(Cl)cc3CCc3cccnc32)CC1", "outcome": "inactive"}, {"smiles": "N=c1ccn2c(n1)O[C@H]1[C@H](O)[C@@H](CO)O[C@H]12", "outcome": "inactive"}, {"smiles": "C=COCCCC", "outcome": "inactive"}, {"smiles": "CCC(CO)CO", "outcome": "inactive"}, {"smiles": "O=C(c1ccc(O)cc1)c1ccc(O)cc1O", "outcome": "inactive"}, {"smiles": "NC(=O)c1ccccc1O", "outcome": "inactive"}, {"smiles": "C=C[Si](OC(C)=O)(OC(C)=O)OC(C)=O", "outcome": "inactive"}, {"smiles": "O=C(O)CC(C(=O)O)C(CC(=O)O)C(=O)O", "note": "(stereo not given)", "outcome": "inactive"}, {"smiles": "COC(=O)c1ccccc1OC", "outcome": "inactive"}, {"smiles": "O=C(Cl)c1cc(C(=O)Cl)cc(C(=O)Cl)c1", "outcome": "inactive"}, {"smiles": "CO[Si](OC)(OC)c1ccccc1", "outcome": "inactive"}, {"smiles": "CC(=O)NS(=O)(=O)c1ccc(N)cc1", "outcome": "inactive"}, {"smiles": "c1cc(N(CC2CO2)CC2CO2)ccc1OCC1CO1", "note": "(stereo not given)", "outcome": "inactive"}, {"smiles": "CCOc1nc(F)cc2nc(S(=O)(=O)Nc3c(Cl)cccc3C(=O)OC)nn12", "outcome": "inactive"}, {"smiles": "O=CC1CC1", "outcome": "inactive"}, {"smiles": "C=CC(C)(C)C", "outcome": "inactive"}, {"smiles": "CCCCCCOC(=O)C(C)CC", "note": "(stereo not given)", "outcome": "inactive"}, {"smiles": "CCc1nccnc1C", "outcome": "inactive"}, {"smiles": "c1ccc(-c2ccccn2)nc1", "outcome": "inactive"}, {"smiles": "O=C(O)c1cc2ccccc2nc1C(=O)O", "outcome": "inactive"}, {"smiles": "CC(=O)Nc1nnc(S(N)(=O)=O)s1", "outcome": "inactive"}, {"smiles": "FC(F)=C(F)OC(F)(F)C(F)(F)C(F)(F)F", "outcome": "inactive"}, {"smiles": "CC(C)c1ccc2c(c1)CC[C@H]1[C@](C)(CN)CCC[C@]21C", "AC50": "6.03 µM (active)"}, {"smiles": "NC(=O)NNC(N)=O", "outcome": "inactive"}, {"smiles": "OCCNCc1ccccc1", "outcome": "inactive"}]}]}
